Assay results as given in ChEMBL document CHEMBL4513216, “Probing the Open Global Health Chemical Diversity Library for Multistage-Active Starting Points for Next-Generation Antimalarials” (ACS Infect Dis, 2020).
Screen size: about 69,000 compounds; about 8,600 (12%) showed an effect of 50% or more. This is one part of a sample in which strong results are shown more often than they occur.

Tested on: Plasmodium berghei
Test: Screen against P. berghei liver stage (PbLuc), transformed with Luciferase, at 10uM
Assay type: functional, HepG2
Conditions: tested at 10 uM

First: Nc1nccc(C2CCN(c3cnccn3)C2)n1 (centres undefined)
Second: CCc1c(C(=O)N2C[C@@H]3CC[C@H]2CN(c2cnccn2)C3)csc1C
The INHIBITION of the first is higher: 30.5% for the first, -59.5% for the second.

First: CCOc1cc(C(=O)N2CCCC(c3nc(C)c(C)s3)C2)ccn1 (centres undefined)
Second: Cc1cc(C(=O)N2CCCCC2c2nc(C)cs2)[nH]n1 (centres undefined)
The INHIBITION of the first is higher: 48.4% for the first, 35.7% for the second.

First: O=C(COc1ccc2c(c1)OCO2)NCc1ccco1
Second: CC(C)(NCC(=O)NCC1CC1)c1ccc2c(c1)OCCO2
The INHIBITION of the first is higher: 31.135% for the first, -36.3% for the second.

Compared with `CCCN1CCC(CC(=O)N2CCC(C(O)c3nccn3C)CC2)CC1` (centres undefined), `CCC1CCCCCN1C(=O)c1ccc(N2CCC(O)CC2)cc1` (centres undefined) is lower in INHIBITION: 6.69% for the first, -45.2% for the second.

Going from `CCn1nc(C)c2nc(C(C)C)nc(NC)c21` to `CCn1nc(C)c2nc(C(C)C)nc(N3CCCC3)c21`, the INHIBITION falls from 16.8% to 15.4%.

Going from `O=C1CCC2(CCCN(Cc3nnc(C4CC4)o3)C2)CN1CCO` (centres undefined) to `O=C1N(CCO)CCCC12CCN(Cc1nnc(C3CC3)o1)C2` (centres undefined), the INHIBITION rises from 34.4% to 61.1%.

Compared with `COCCN1CCCC2(CCN(Cc3noc(C4CCCC4)n3)C2)C1=O` (centres undefined), `COCCN1CCCC2(CCN(Cc3nnc(C4CC4)o3)C2)C1=O` (centres undefined) is higher in INHIBITION: 9.56% for the first, 51.2% for the second.

Compared with `COCCN1CCC2(CCCN(Cc3ccoc3)C2)C1=O` (centres undefined), `COCCN1CCCC2(CCN(c3ncnc(C)c3C)C2)C1=O` (centres undefined) is higher in INHIBITION: 8.74% for the first, 69.6% for the second.

Going from `CCN1CCCC2(CCN(Cc3nnc(C4CC4)o3)C2)C1=O` (centres undefined) to `COCCN1CCCC2(CCN(c3nccnc3N(C)C)C2)C1=O` (centres undefined), the INHIBITION falls from -9.18% to -52.2%.

Compared with `COCCN1CCCC2(CCN(c3ncc(Cl)cc3Cl)C2)C1=O` (centres undefined), `Cc1nccn1CCN1C(=O)CC2(CCCC2)CC1=O` is higher in INHIBITION: -5.8% for the first, 56% for the second.

First: Cc1nc2oc(C(=O)N3CCCC3)c(N)c2c2c1CCCC2
Second: Cc1cc(C)n(CC(=O)N2CCCCC2CCN2CCCC2=O)c(=O)n1 (centres undefined)
The INHIBITION of the first is lower: 16% for the first, 44.2% for the second.

First: CCn1cnnc1CNC(=O)N1CCN(c2ccc(OC)cc2)CC1
Second: CCN1CCN(C(=O)COCc2cccc(OC)c2)CC1
The INHIBITION of the first is higher: 36.1% for the first, -28.675% for the second.

First: CN(C)c1cc(CNC(=O)c2cnccn2)ccn1
Second: Cc1cnc(CNC(=O)NCc2cccnc2N(C)C)s1
The INHIBITION of the first is lower: -6.14% for the first, 45.8% for the second.

Going from `O=C(Cc1c(F)cccc1Cl)Nc1cc(N2CCOCC2)ncn1` to `COC(=O)CCC(=O)NCc1cccnc1N1CCc2ccccc2C1`, the INHIBITION falls from 30.9% to -13.1%.

Going from `CC(C)n1nc(CN2CCCC2=O)c2c1CN(C(=O)c1ccco1)C2` to `O=C1CCCN1CCC1CCCCN1C(=O)c1ccc(SCCO)cc1` (centres undefined), the INHIBITION rises from 39.5% to 58.2%.

First: CCC1c2cccn2CCN1S(=O)(=O)N1CCOCC1 (centres undefined)
Second: CC(=O)c1ccc(S(=O)(=O)N2CCCC2CN2CCCC2)cc1 (centres undefined)
The INHIBITION of the first is lower: 31.2% for the first, 51.1% for the second.

First: Cc1ccc(CN2C(=O)CCC23CCC(NC2CCOC2)CC3)cc1 (centres undefined)
Second: CN(C)CCn1c2c(ccc1=O)CC(NC(=O)NC1CCCC1)CC2 (centres undefined)
The INHIBITION of the first is lower: 35.8% for the first, 39.5% for the second.

Going from `Cc1occc1C(=O)N1CCOCC2(CCN(C3CCOCC3)C2)C1` (centres undefined) to `COC[C@]1(O)CCN(C2CCN(c3ccc(F)c(F)c3)CC2)CC1(C)C`, the INHIBITION falls from 43.9% to 39.4%.

Going from `CC(C)S(=O)(=O)N1C[C@@H](O)[C@H](N(C)Cc2ccc(F)cc2)C1` to `Cc1ccc(C(=O)N2CCCCC2CN(C)C)cc1` (centres undefined), the INHIBITION falls from 30.75% to 21.8%.

Going from `CNC(=O)Cc1ccc(NC(=O)NCc2nc(C)sc2C)cc1` to `CNC(=O)Cc1ccc(NC(=O)NCc2ncc(C)s2)cc1`, the INHIBITION rises from 52.2% to 64%.

Going from `CNC(=O)Cc1ccc(NC(=O)NCC(C)c2ncc(C)s2)cc1` (centres undefined) to `CNC(=O)Cc1ccc(NC(=O)NC(C)C(C)C)cc1` (centres undefined), the INHIBITION falls from 14.8% to -9.48%.

First: CNC(=O)Cc1ccc(NC(=O)NC2(c3cccc(F)c3)CC2)cc1
Second: O=C(Cc1cccc(O)c1)NCCCNC(=O)c1cccc(F)c1
The INHIBITION of the first is higher: 9% for the first, 8.64% for the second.

Going from `COc1ccc(-c2nc(CN3CCc4cncnc4C3)no2)cc1` to `Cc1cccc(-c2nc(N)nc3c2CN(C(=O)c2ccncn2)C3C)c1` (centres undefined), the INHIBITION rises from 5.72% to 19.9%.

First: CC(=O)c1ccc(C(=O)N2C[C@@H](CN3CCCC3)[C@@H](CO)C2)cc1
Second: COCCCC1CCCCN1C(=O)c1ccc(SCCO)cc1 (centres undefined)
The INHIBITION of the first is lower: 32.5% for the first, 52.6% for the second.

First: CSc1ccc(S(=O)(=O)N2CCCCC2CCNC(C)=O)cc1 (centres undefined)
Second: N#Cc1ccc(NC(=O)N2CCCCC2CN2CCCC2=O)cc1 (centres undefined)
The INHIBITION of the first is lower: 11.8% for the first, 44.9% for the second.

First: COC(=O)c1cccc(C2CNCCN2C(C)=O)c1 (centres undefined)
Second: COC(=O)CNC(=O)Cn1ccc2cccc(OC)c21
The INHIBITION of the first is lower: 24.99% for the first, 48.9% for the second.

First: Cc1csc(N2CCN(CC(=O)Nc3cc(C)nn3C)CC2C)n1 (centres undefined)
Second: Cc1csc(C2CCCCN2C(=O)c2cc(C(C)C)[nH]n2)n1 (centres undefined)
The INHIBITION of the first is lower: 12.96% for the first, 70.8% for the second.

First: Cc1nncn1CCN1C(=O)CC2(CCCC2)CC1=O
Second: O=C1CC2(CCCC2)CC(=O)N1CCn1cnnc1
The INHIBITION of the first is higher: -23.3% for the first, -28.9% for the second.

Going from `CC(C)c1nn(C)c(N(C)C)c1CNC1CCCCNC1=O` (centres undefined) to `CCn1ccc(C(=O)Nc2ccc3c(c2)C(C)(C)C(=O)N3C)n1`, the INHIBITION rises from -4.13% to 40%.

Going from `Cc1cccc(-c2nc(N)nc3c2CN(C(=O)c2cc(C)n[nH]2)C3C)c1` (centres undefined) to `COCC(=O)N1Cc2c(-c3cccc(C)c3)nc(N)nc2C1C` (centres undefined), the INHIBITION falls from 58.9% to -24.1%.

Compared with `Cc1cc(C(=O)Nc2cccn(Cc3ccccc3)c2=O)no1`, `CC(NC(=O)C1=NN(C)C(=O)CC1)c1cccc(Cl)c1` (centres undefined) is higher in INHIBITION: -85.8% for the first, 24.3% for the second.

Compared with `O=C(c1ccccn1)N1CCC2(CC1)COC(COCC1CC1)C2` (centres undefined), `Cc1csc(C2CCCCN2C(=O)c2cc(C3CC3)[nH]n2)n1` (centres undefined) is lower in INHIBITION: 23.5% for the first, 13.6% for the second.

Going from `Cc1cc(C2CCC2)nc(NCC(C)(C)N2CCCC2)n1` to `Cc1cc(C2CCC2)nc(NCC(C)(C)N2CCOCC2)n1`, the INHIBITION falls from 57.2% to 9.52%.

Going from `CCN1CCN(C(C)(C)CNc2nc(C)cc(C3CCC3)n2)CC1` to `Cc1nc(CN2CCC(C(=O)O)(n3ccc(C(C)C)n3)CC2)co1`, the INHIBITION falls from 9.52% to -35.2%.

`COc1ccc2c(c1)CN(C)C(=O)CCN2CC(O)C(C)(C)C` (centres undefined) was tested, and the INHIBITION was 17.7%.
